Measurements reported in PubChem BioAssay (NCATS).
Inconclusive results are not listed. Activity calls are given as the source filed them. Unless noted, calls follow the shape of the full dose curve.

Assays:
[1] = qHTS for Inhibitors of the Functional Ribonucleoprotein Complex (vRNP) of Lassa (LASV) Arenavirus: LASV Primary Screen - GLuc reporter signal (AID 1347082; calls by dose curve; tested in HEK293 reporter line; also: nearly all actives have a fitted effect of over 60% in size)
[2] = qHTS for Inhibitors of the Functional Ribonucleoprotein Complex (vRNP) of Lassa (LASV) Arenavirus: Viability assay - alamar blue signal for LASV Primary Screen (AID 1347083; calls by dose curve; tested in HEK293 reporter line; also: nearly all actives have a fitted effect of over 80% in size)
[3] = qHTS for Inhibitors of the Functional Ribonucleoprotein Complex (vRNP) of Lymphocytic Choriomeningitis Arenaviruses (LCMV): Viability assay - alamar blue signal for LCMV Primary Screen (AID 1347085; calls by dose curve; tested in HEK293 reporter line; also: nearly all actives have a fitted effect of over 80% in size)
[4] = target: Nucleoprotein (Lymphocytic choriomeningitis virus (strain Armstrong)) (UniProt P09992); assay: qHTS for Inhibitors of the Functional Ribonucleoprotein Complex (vRNP) of Lymphocytic Choriomeningitis Arenaviruses (LCMV): LCMV Primary Screen - GLuc reporter signal (AID 1347086); also: nearly all actives have a fitted effect of over 70% in size
Nucleoprotein (Lymphocytic choriomeningitis virus (strain Armstrong)), sequence (P09992 whole entry, looked up): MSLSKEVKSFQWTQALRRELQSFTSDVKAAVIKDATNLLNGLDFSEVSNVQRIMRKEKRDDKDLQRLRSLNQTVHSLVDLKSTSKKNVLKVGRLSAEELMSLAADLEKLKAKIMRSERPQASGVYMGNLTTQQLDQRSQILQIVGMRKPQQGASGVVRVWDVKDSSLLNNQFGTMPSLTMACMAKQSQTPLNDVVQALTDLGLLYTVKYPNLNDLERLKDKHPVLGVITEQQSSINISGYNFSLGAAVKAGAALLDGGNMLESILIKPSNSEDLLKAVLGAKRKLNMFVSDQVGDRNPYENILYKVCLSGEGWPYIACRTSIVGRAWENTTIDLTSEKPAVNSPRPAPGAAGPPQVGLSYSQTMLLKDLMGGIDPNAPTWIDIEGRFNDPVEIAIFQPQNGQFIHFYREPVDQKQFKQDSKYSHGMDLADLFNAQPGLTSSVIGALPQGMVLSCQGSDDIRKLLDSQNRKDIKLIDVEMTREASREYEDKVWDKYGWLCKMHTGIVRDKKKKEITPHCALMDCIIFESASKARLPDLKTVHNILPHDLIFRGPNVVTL

Measured: Potency
Also: series mostly up to about 57 µM.

CCOc1ccccc1O[C@H](c1ccccc1)[C@H]1CNCCO1
inactive: all assays above

Cc1[nH]c(C)c(Cl)c(=O)c1Cl
inactive: all assays above

CCOC(CN1CCN(CC(C)C(=O)c2ccccc2)CC1)c1ccccc1 (stereo unspecified)
inactive: all assays above

CCCCN1CCCC[C@H]1C(=O)Nc1c(C)cccc1C
inactive: all assays above

CC(C)C(=O)Nc1cccc(C2CN3CCSC3=N2)c1 (stereo unspecified)
inactive: all assays above

CCN(CC)C(=O)N1CCN(C)CC1
inactive: all assays above

COC(=O)[C@H]1[C@H]2C[C@@H]3c4[nH]c5cc(OC)ccc5c4CCN3C[C@H]2C[C@@H](OC(=O)COc2ccc(OC)cc2)[C@@H]1OC
inactive: all assays above

CCCCNc1cc(C(=O)O)cc(S(N)(=O)=O)c1Oc1ccccc1
inactive: all assays above

CC(=O)Nc1cccc(O)c1
inactive: all assays above

CCn1cc(C(=O)O)c(=O)c2cc(F)c(N3CCNCC3)nc21
inactive: all assays above

OCc1ccccc1O
inactive: all assays above

Cc1ccc(/C=N/n2c(-c3ccccc3)csc2=S)cc1
inactive: all assays above

CCCCN1CCCC1C(=O)Nc1c(C)cc(C)cc1C (stereo unspecified)
inactive: all assays above

CC(=O)OCC(=O)[C@@]1(O)CCC2C3CCC4=CC(=O)CC[C@]4(C)C3[C@@H](O)C[C@@]21C (stereo partly specified)
inactive: all assays above

O=C1NC(=O)[C@@]2(CCOc3ccc(F)cc32)N1
inactive: all assays above

FC(F)(F)C(Cl)Br (stereo unspecified)
inactive: all assays above

CCCCOc1ccc(OCCCN2CCOCC2)cc1
inactive: all assays above

Nc1ccc(S(=O)(=O)Nc2cnc3ccccc3n2)cc1
inactive: all assays above

Nc1c(NC/C=C\COc2cc(CN3CCCCC3)ccn2)c(=O)c1=O
inactive: all assays above

CN(C(=O)c1c(O)c2ccccc2n(C)c1=O)c1ccccc1
inactive: all assays above

CC(=O)/C=C/C=C1/C2CCC(C2)C1(C)C (stereo unspecified)
inactive: all assays above

O=C(O)C(=O)Nc1cccc(-c2nn[nH]n2)c1
inactive: all assays above

C#CC1(O)CC[C@H]2[C@@H]3CCC4=CCCC[C@@H]4[C@H]3CC[C@@]21C (stereo partly specified)
inactive: all assays above

Nc1ccc(S(=O)(=O)Nc2nccs2)cc1
inactive: all assays above

CC[C@H](c1ccc(O)cc1)[C@@H](CC)c1ccc(O)cc1
inactive: all assays above

CCC(CC)(CC(=O)Nc1cccc(/C=C/c2nc(C3CCC3)cs2)c1)C(=O)O
inactive: all assays above

O=S1(=O)c2cccc3cccc(c23)N1CCCN1CCN(c2ccc(F)cc2)CC1
inactive: all assays above

OCC(O)CN1CCN(c2ccccc2)CC1 (stereo unspecified)
inactive: all assays above

CC(=O)CCC(=O)O
inactive: all assays above

CSc1ccc(C(=O)c2[nH]c(=O)[nH]c2C)cc1
inactive: all assays above

C/C=C/c1ccc(OC)cc1
inactive: all assays above

O=C(O)c1cn(C2CC2)c2cc(Cl)c(F)cc2c1=O
inactive: all assays above

Cc1cccc(N(C)C(=S)Oc2ccc3c(c2)CCC3)c1
inactive: all assays above

OC(CCCN1CCCCC1)(c1ccccc1)c1ccccc1
inactive: all assays above

CC(=O)Oc1ccc(C(=C2CCCCC2)c2ccc(OC(C)=O)cc2)cc1
inactive: all assays above

CC(C)(C)c1nnc(NS(=O)(=O)c2ccc(N)cc2)s1
inactive: all assays above

c1ccc(CNCCNCc2ccccc2)cc1
inactive: all assays above

Cc1cccc(N(C)C(=S)Oc2ccc3c(c2)C2CCC3C2)c1 (stereo unspecified)
inactive: all assays above

Cc1ccc(=O)n(-c2ccccc2)c1
inactive: all assays above

CCN(CC)CCOC(=O)C(Cc1cccc2ccccc12)CC1CCCO1 (stereo unspecified)
inactive: all assays above

O=C(c1ccc(F)cc1)C1CCN(CCn2c(=O)[nH]c3ccccc3c2=O)CC1
inactive: all assays above

CCN(CC)CC(=O)Nc1c(C)cccc1C(=O)OC
inactive: all assays above

CCCCOc1ccc(C(=O)CCN2CCCCC2)cc1
inactive: all assays above

Oc1ccc(O)cc1
inactive: all assays above
